Test results published in PubChem BioAssay (Tox21).
Unmarked numbers belong to inactive results. Active and inactive are the calls of the source. Calls come from the whole dose curve; as a rule, active = well fitted curve in the direction sought with a large enough effect in the repeat runs; inconclusive = weak or mixed curves; inactive = flat fitted curve, though single readings scatter.

Experiment: qHTS assay to test for compound auto fluorescence at 535 nm (green) in HepG2 cell free culture (AID 720686)
Conditions: Cell-free medium, green autofluorescence 485/535 nm; series mostly up to 91.3 µM; fluorescence, % of fluorescein control: at the top concentration
Description: U.S. Tox21 Program National Center for Advancing Translational Sciences [NCATS] NIH Chemical Genomics Center [NCGC] U.S. Environmental Protection Agency [EPA] National Institutes of Environmental Health Sciences [NIEHS] National Toxicology Program [NTP] U.S. Food and Drug Administration [FDA] Tox21 Assay Overview: Compound auto fluorescence often interferes with screening of the compound library against various biological targets and signaling pathways. Some of these compounds may have fluorophoric properties. Such properties may interfere with the assay outputs resulting in false positives and/or negatives. To decrease such complications and ensure the compound activities are relevant in terms of biological response, the Tox21 10K compound library was screened for auto fluorescence. From the fluorophores used as reporter signals in our screening assays, the auto fluorescence equivalencies of compounds against three fluorophores have been evaluated: Triamterene, Fluorescein and Rose Bengal sodium for blue, green and red fluorescence, respectively. The fluorescence intensities were measured using Excitation/Emission wavelengths at 405/460nm, 485/535nm and 540/590nm for blue, green and red labels, respectively. This assay includes the green fluorescence data.
Tox21 Assay Protocol Summary: 5 uL of culture medium (MEM containing 10% FBS) per well was dispensed into black wall/clear bottom 1536-well plates using a Multidrop Combi Dispenser (ThermoFisher Scientific, Waltham, MA). After 23 nL compound or DMSO vehicle was transferred into assay plate by a pintool work station (Kalypsys, San Diego, CA), fluorescence intensities in the assay plates were measured by an Envision (PerkinElmer, Shelton, CT) plate reader using three labels for measuring blue, green and red fluorescence at […] 460, 535 and 590nm respectively.
% is set by controls: 0 for no effect and ±100 for the full control effect.

SMILES | fluorescence, % of fluorescein control | outcome
Nc1ccc(S(=O)(=O)NCc2ccccc2)cc1 | -0.0179% [at 46 µM] | –
CC(=O)OCC1=C(C(=O)O)N2C(=O)[C@@H](NC(=O)CSc3ccncc3)[C@H]2SC1 | -0.0921% [at 46 µM] | –
CC(CCc1ccc(O)cc1)NCCc1ccc(O)c(O)c1 (stereo not given) | -0.0137% [at 46 µM] | –
CC(=O)OCCC(C)CC(C)(C)C (stereo not given) | 0.0847% | –
O=C(O)CCS | 0.0357% [at 95.7 µM] | –
CC(C)(O)CCc1ccccc1 | 0.0126% | –
CCCCCCCCCCCCCCCCCC(=O)OCC(CC)CCCC (stereo not given) | 0.054% | –
O=C(O)CNC(=O)c1ccccc1I | 0.0005% [at 46 µM] | –
CC(C)(C)C1(CCc2ccc(Cl)cc2)CO1 (stereo not given) | -0.0226% | –
Cc1cn([C@H]2C[C@H](F)[C@@H](CO)O2)c(=O)[nH]c1=O | 0.0786% [at 46 µM] | –
CCc1ccc(C)cc1 | 0.0226% | –
CCSC(=O)N(CC)CC | -0.102% | –
CC(CN(CCN(CC(C)OCCO)CC(C)OCCO)CC(C)OCCO)OCCO (stereo not given) | -0.177% [at 95.7 µM] | –
CC(C)(C)CCCCCCOC(=O)c1ccccc1C(=O)OCCCCCCC(C)(C)C | 0.0568% | –
C/C(C=O)=C\c1ccccc1 | -0.113% | –
O=S(=O)(O)CO | -0.0094% | –
O=C1OC(=O)c2c(Br)c(Br)c(Br)c(Br)c21 | -0.0913% | –
CCC(Cl)CC(Cl)C(Cl)C(Cl)C(Cl)C(C)Cl (stereo not given) | -0.002% [at 13.4 µM] | –
C1CCCCC1 | 0.079% [at 95.7 µM] | –
CCCCCCCC(=O)Oc1c(Br)cc(C#N)cc1Br | -0.174% | –

SMILES | fluorescence, % of fluorescein control | outcome
O=C(C(=O)c1ccco1)c1ccco1 | 0.0091% | –
C[C@@H]1[C@H](O)[C@@H](C)/C=C/C=C\C=C\C=C\C=C\C=C\C=C\[C@H](O[C@@H]2O[C@H](C)[C@@H](O)[C@H](N)[C@@H]2O)C[C@@H]2O[C@](O)(C[C@@H](O)C[C@@H](O)[C@H](O)CC[C@@H](O)C[C@@H](O)CC(=O)O[C@H]1C)C[C@H](O)[C@H]2C(=O)O (stereo in doubt) | – | inactive
CCO[Si](C)(CCCOCC1CO1)OCC (stereo not given) | 0.0252% | –
CC(=O)NNC(C)=O | -0.117% [at 95.7 µM] | –
O=C(O)CO | 0.0065% | –
CSCC[C@H](NC(=O)[C@H](Cc1c[nH]c2ccccc12)NC(=O)CCNC(=O)OC(C)(C)C)C(=O)N[C@@H](CC(=O)O)C(=O)N[C@@H](Cc1ccccc1)C(N)=O | -0.112% [at 46 µM] | –
CCCCCCC(O)CCOC(C)=O (stereo not given) | 0.0761% [at 203 µM] | –
C[C@H](CS)C(=O)N1CCC[C@H]1C(=O)O | -0.0058% [at 46 µM] | –
Cc1ccc2c(c1[N+](=O)[O-])C(=O)c1ccccc1C2=O | 0.01% [at 46 µM] | –
Nc1ccc(F)cc1 | 0.0869% [at 95.7 µM] | –
CCCCCCCCCCCSCC(=O)O | 0.004% | –
ClC1=C(Cl)C1(Cl)Cl | 0.0593% [at 95.7 µM] | –
CC(C)c1ccc(C#N)cc1 | 0.0522% | –
CCC(=O)OCc1ccc(OC)cc1 | -0.0003% | –
CC1CCCC(=O)C1=O (stereo not given) | 0.0076% | –
CCCCC(CC)COS(=O)(=O)O (stereo not given) | – | inactive
CC(C)N(C)C | -0.0959% | –
CC(C)(O)c1coc(S(=O)(=O)NC(=O)Nc2c3c(cc4c2CCC4)CCC3)c1 | -0.0019% | –
CCC(C)(C)C(=O)O | -0.101% | –
[Cl][Nd]([Cl])[Cl] | -0.0148% | –
